AmpC inh detg – inhibitors of E. coli AmpC beta-lactamase with detergent; hit rate 0.041% among 370,000; AmpC hydrolysis of nitrocefin, absorbance 480 nm, 0.01% Triton; Potency, µM (titrated, usually from 114 µM), for inactives: top-dose activity change, negative = inhibition, usual class: inhibitors;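 further: 0% = no-compound wells and -100% = no-enzyme wells; nearly all actives have a fitted effect of over 25% in size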
Target sequence (P00811 whole entry, looked up): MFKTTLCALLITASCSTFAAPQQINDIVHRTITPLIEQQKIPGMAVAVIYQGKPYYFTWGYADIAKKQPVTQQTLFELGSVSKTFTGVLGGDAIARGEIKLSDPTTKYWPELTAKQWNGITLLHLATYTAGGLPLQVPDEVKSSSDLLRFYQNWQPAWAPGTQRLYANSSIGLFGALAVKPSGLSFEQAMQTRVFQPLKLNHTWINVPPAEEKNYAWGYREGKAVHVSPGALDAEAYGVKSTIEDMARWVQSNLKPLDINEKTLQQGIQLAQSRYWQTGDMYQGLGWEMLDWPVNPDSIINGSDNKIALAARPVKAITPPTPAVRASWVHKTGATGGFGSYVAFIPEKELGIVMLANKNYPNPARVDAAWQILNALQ
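20 mM phosphate pH 7.0 + 0.01% (detergent screen) or 0.0001% Triton X-100; 5.3 nM AmpC reagent; cpd preinc 15 min RT; nitrocefin (800 uM stock) to start; A480 q20 s × 4 min; Activity was normalised to no-enzyme and no-compound control wells.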
FMDV inh – foot and mouth disease virus antiviral activity; FMDV antiviral cell-based qHTS; Potency, µM (highest dose often 57.9 µM), for inactives: at the top dose activity change, negative = inhibition, hits mostly inhibitors; hit rate 1.2% among 410,000; AID 1159524; calls by dose curve; tested in HEK293T cells; further: read-out not given here; nearly all actives have a fitted effect of over 45% in size
AMA1-RON2 inh – disrupts binding of P. falciparum AMA1 to RON2; AID 720542; Potency, µM (titrated, usually from 58.2 µM), for inactives: at the top dose activity change, negative = inhibition, actives largely listed as inhibitors; AlphaScreen AMA1-biotinylated RON2 peptide binding; hit rate 0.2% among 360,000;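 further: 0% = vehicle wells and -100% = peptide control; nearly all actives have a fitted effect of over 45% in size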
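AMA1 (3D7) with his tag at 25 nM final met compounds first, then biotinylated RON2 peptide at 25 nM; detection used donor plus acceptor beads, 10 µg/mL apiece, read by AlphaScreen after 30 min at room temperature.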
Sm TGR block – blocks Schistosoma mansoni thioredoxin glutathione reductase; Q962Y6; hit rate 3% among 360,000; AID 485364; purified TGR, DTNB reduction, TNB absorbance 405 nm; Potency, µM (highest dose often 114 µM), without a hit: at the top dose activity change, negative = inhibition, most hits filed as inhibitors; further: nearly all actives have a fitted effect of over 60% in size
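First, TGR (20 nM dispensed) and NADPH were mixed with compound. Second, a 15 min room-temperature incubation followed. Third, further NADPH and then DTNB were added to start the reaction. Finally, TNB absorbance was monitored kinetically.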
AmpC inh no detg – AmpC beta-lactamase inhibition without detergent; AmpC nitrocefin hydrolysis, absorbance 480 nm, 0.0001% Triton; Potency, µM (doses to about 57.1 µM), for the others: at the top dose activity change, negative = inhibition, hits mostly inhibitors; hit rate 0.52% among 330,000;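 further: plate controls were no compound for no effect and no enzyme for full effect; nearly all actives have a fitted effect of over 20% in size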
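AmpC (5.3 nM in the dispensed reagent) in 20 mM phosphate pH 7.0 with 0.01% (detergent screen) or 0.0001% Triton X-100 was preincubated with compounds for 15 min at room temperature. Nitrocefin was then added from an 800 uM solution, and hydrolysis was followed at 480 nm.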
The depositor's hits bear a star; ? = inconclusive; / = not tested or not shown; [ ] = another dose, or the depositor's remark. In the library only some 4.1% were active in any assay of this set; here they are far more common. Unless noted, the call rests on the fitted dose curve; in most records, active means well fitted curve in the direction sought with a large enough effect; inconclusive means small, poorly fitted or top-dose-only effect, or another doubt; inactive means no such curve, though single readings can be large; an effect the other way counts as inactive or inconclusive. Unless noted, on the % scale 0 is the no-effect control and ±100 the full control effect; potency means the concentration at half of the fitted maximal effect.

SMILES | AmpC inh detg | FMDV inh | AMA1-RON2 inh | Sm TGR block | AmpC inh no detg
O=C(CCOc1ccccc1)N(Cc1cccnc1)c1nc2ccc(F)cc2s1 | 3% | -2% | / | 4µM* | /
CC(=O)N1CCCC(C)(C(=O)N(C)Cc2cccc3ccccc23)C1 (centres undefined) | / | -11% | -4% | / | /
N#CC1(C#N)C(c2ccccc2)OC23CCCCC2C1(C#N)C(=N)O3 (centres undefined) | -5% | -18% | 12% | ? | -24%
O=C(Nc1ccc2oc(-c3ccccc3F)nc2c1)c1ccc2c(c1)OCCO2 | 3% | 35µM* | 8.4µM* | 5% | 5%
CCOC(=O)[C@]12Cc3cc(OC)ccc3[C@H]1N(Cc1ccccc1)C(=O)c1cc(OC)ccc12 | / | -15% | -9% | / | /
O=C(Nc1cccc(NC(=O)c2ccco2)c1)c1ccc2c(c1)OCO2 | -6% | 18% | 2% | -14% | 11µM*
COc1cc(/C=C/C(=O)OCC(=O)N2CC(=O)Nc3ccccc32)ccc1O | -13% | -12% | -7% | 45µM* | -12%
Cc1c(C(O)CN2CCN(Cc3ccc4c(c3)OCO4)CC2)c2ccccc2n1C (centres undefined) | ? | -14% | -20% | 28µM* | 38%
COc1cc(OC)c(OC)cc1CNCCSc1nnnn1-c1ccccc1 | 11% | 24% | / | -18% | /
Cc1[nH][nH]c(=O)c1C(c1c(C)[nH][nH]c1=O)c1cn(C)c2ccccc12 | 0% | -19% | -9% | -6% | 1%
Fc1ccc(Nc2nc3ccccc3n3cnnc23)c(F)c1 | 11% | -4% | / | -1% | /
O=C(NCCC1=CCCCC1)C(=O)NCc1ccccc1 | 3% | 32% | -1%[2.32 µM] | 14% | -9%
Cc1nc(C)c(C(=O)C2=C(O)C(=O)N(CCN3CCOCC3)C2c2ccco2)s1 (centres undefined) | ? | 0% | 4% | 28µM* | -9%
CCOc1ccc(CCNC(=O)c2cccc(S(=O)(=O)N3CCOCC3)c2)cc1OCC | ? | -22% | 8% | -2% | 40%
Cc1cccc(NC(=O)CN2C(=O)N/C(=C/c3ccc(C)o3)C2=O)c1 | -7% | -5% | 9% | 50µM* | -31%
CCOC(=O)N1CCN(CC(=O)Nc2c(C(=O)OC)[nH]c3ccc(Cl)cc23)CC1 | -10% | 32µM* | 20% | -6% | 66%
CCCNc1nc(NCc2ccccc2OC)c2cnn(C)c2n1 | 1% | ? | / | 0% | /
Cc1cc(C)c(C#N)c(Sc2nnnn2-c2ccccc2)n1 | ? | -11% | -2% | 5% | 0.56µM*
COCCn1c(N/N=C(C)/C=C/c2ccccc2)nc2c1c(=O)[nH]c(=O)n2C | -6% | / | / | 25µM* | 29%
Cc1ccc(N2C(=O)c3ccccc3C2C(=O)c2ccc(C)c(C)c2O)cc1 (centres undefined) | -5% | 13% | ? | 4.5µM* | -25%
COc1ccccc1CNC(=O)CCS(=O)(=O)c1cccs1 | -5% | 52% | 0% | 35µM* | -4%
O=C1CSC(c2cn(-c3ccccc3)nc2-c2cc3ccccc3oc2=O)N1Cc1ccco1 (centres undefined) | ? | -9% | 1% | 22µM* | 10%
Cc1cccc2c(Nc3ccc4c(c3)OCO4)nc(CN3CCC(N4CCCCC4)CC3)nc12 | / | -12% | / | / | /
COc1cccc(C(=O)/C=C/c2ccc(N3CCCCC3)c([N+](=O)[O-])c2)c1 | -4% | ? | 5µM* | 3% | -28%
COc1ccc(OC)c(S(=O)(=O)Nc2ccc(O)c3ccccc23)c1 | 2% | 15% | -14% | 10µM* | -34%
SMILES | AmpC inh detg | FMDV inh | AMA1-RON2 inh | Sm TGR block | AmpC inh no detg
O=C(CSc1nnc(-c2ccc(O)cc2)n1Cc1ccco1)c1ccccc1 | -7% | -18% | -6% | 45µM* | -30%
COc1ccc(OC)c(NC(=O)c2c(NCc3sccc3C)sc3c2CCCCC3)c1 | 5% | 30% | / | 20µM* | /
CC(C)NC(=O)N1CC[C@@]2(CCCN(C(=O)c3cnccn3)C2)C1 | / | -13% | / | / | /
S=c1[nH]c(-c2ccccc2)cn1/N=C/c1ccccc1Br | 0% | 32% | 21% | -14% | -44%
CC(C)(C)c1ccc(C(=O)N2CCC3(CC2)CC3C(=O)NCCc2ccccn2)cc1 (centres undefined) | / | 26% | / | / | /
O=[N+]([O-])c1ccc(C2Nc3cccc4cccc(c34)N2)cc1 | ? | -6% | ? | 20µM* | -16%
CCCCCCN1C=C/C(=C\C=C(C#N)C#N)c2ccccc21 | ? | ? | -15% | -1% | -4%
COc1ccc(-c2cc(C(F)(F)F)nc(S(=O)(=O)CCCC(=O)Nc3ccccc3C(F)(F)F)n2)cc1OC | 5% | 22µM* | / | ? | /
COc1ccc(CCNC(=O)c2ccc3nc(N4CCOCC4)sc3c2)cc1OC | 6% | -19% | -6% | 15% | 70%
Cc1cc(NC(=O)/C=C/c2ccco2)ccc1NC(=O)c1ccccc1 | 10% | -5% | -10% | 10µM* | -31%
CCOC(=O)COc1ccc(Br)cc1/C=C/c1[nH]c(=O)[nH]c(=O)c1[N+](=O)[O-] | 7% | 28µM* | -17% | ? | -22%
O=C(NC1CCCCC1)Oc1cc2oc(=O)sc2cc1Br | 2% | ? | 0% | 3.2µM* | -38%
O=C1c2cccnc2C(Nc2cccc(F)c2)N1Cc1ccco1 (centres undefined) | -15% | -11% | -9% | 35µM* | -6%
CCN(CC)S(=O)(=O)c1ccc2nc(NC(=O)c3cccnc3)sc2c1 | -3% | -9% | / | -12% | /
CCN(CC(=O)Nc1ccc(Br)cc1)CC(=O)Nc1cc(C)on1 | 0% | -9% | 16% | 50µM* | 1%
C[C@H](NC(=O)c1ccco1)C(=O)Nc1nc(-c2ccccn2)cs1 | / | -18% | 40% | / | /
Cc1cc(C)nc(-c2cccc3c2OC(CNC(=O)c2ccc(Cn4nc(C)cc4C)cc2)C3)n1 (centres undefined) | / | -9% | / | / | /
CCCOc1ccc(CNC(=O)Cn2c(=O)oc3ccccc32)cc1 | 15% | -17% | -5% | 28% | 7.9µM*
CCc1cccc(NC(=O)Cn2nc(-c3cc(C)ccc3C)ccc2=O)c1 | -6% | 0% | / | 2% | /
COCCN1CCN(C(=O)c2cnn(-c3nccc(-c4ccco4)n3)c2C(C)C)CC1 | / | 2% | / | / | /
O=C(c1ccccc1)N1CCC2(CC1)OCCO2 | -4% | 1% | -27% | -1% | -9%
COc1ccc(C)cc1NC(=O)C1CCCN(S(=O)(=O)c2ccc3c(c2)oc(=O)n3C)C1 (centres undefined) | 6% | -24% | / | 5% | /
Cc1nc(NC(=O)/C=C/c2ccco2)sc1C | -10% | 28% | -13% | 50µM* | -17%
Cc1cc(C)cc(N2C(=O)CC(N3CCOCC3)C2=O)c1 (centres undefined) | -4% | 7% | 3% | 50µM* | -9%

Screening results as filed in PubChem.
